# According to PubChem BioAssay (NCI):
# The panel holds about 83,000 compounds, 20% with a hit somewhere; the sample as a whole holds those more often.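 A percent growth of 40 corresponds to 60% growth inhibition; 0 means no net growth; -100 means all cells died. Active threshold: below 10.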 A number with no mark means an inactive call. Calls of active or inactive are those of the source.
# Assays:
# Assay in all cases: NCI-60 one-dose screen, 48 h (100 = growth as untreated, 0 = no growth, -100 = all killed)
# SR leukemia = details: 10 µM unless noted
# RPMI-8226 leukemia = details: 10 µM unless noted
# OVCAR-8 ovarian = details: 10 µM unless noted
# OVCAR-5 ovarian = details: 10 µM unless noted
# OVCAR-4 ovarian = details: 10 µM unless noted
# SK-OV-3 ovarian = details: 10 µM unless noted
# IGROV1 ovarian = details: 10 µM unless noted
# OVCAR-3 ovarian = details: 10 µM unless noted
# HS 578T breast = details: 10 µM
# NCI/ADR-RES ovarian = details: 10 µM unless noted
# T-47D breast = details: 10 µM unless noted
# BT-549 breast = details: 10 µM unless noted
# MDA-MB-435 melanoma = details: 10 µM unless noted
# SW-620 colon = details: 10 µM unless noted
# MCF7 breast = details: 10 µM unless noted
# HCT-116 colon = details: 10 µM unless noted
# HCC-2998 colon = details: 10 µM
# KM12 colon = details: 10 µM unless noted
SMILES,growth (SR leukemia),growth (RPMI-8226 leukemia),growth (OVCAR-8 ovarian),growth (OVCAR-5 ovarian) [%],growth (OVCAR-4 ovarian),growth (SK-OV-3 ovarian),growth (IGROV1 ovarian),growth (OVCAR-3 ovarian),growth (HS 578T breast),growth (NCI/ADR-RES ovarian),growth (T-47D breast),growth (BT-549 breast),growth (MDA-MB-435 melanoma),growth (SW-620 colon),growth (MCF7 breast),growth (HCT-116 colon),growth (HCC-2998 colon),growth (KM12 colon)
CC(C)=CCc1cc2c(cc1O)C1=C(C(=O)C3=C(NCCS3(=O)=O)C1=O)C(C=C(C)C)O2 (stereo not drawn),6.83% (active),43.3%,13.4%,154,32.9%,69.3%,1.26% (active),-0.915% (active),73.5%,86.6%,10.1%,40.3%,-62.3% (active),6.34% (active),-43.2% (active),-21.2% (active),32.4%,54.5%
CNC(=O)c1cc(Oc2cccc3nc(Nc4ccc(Cl)c(F)c4)ccc23)ccn1,62.2%,99.5%,48.9%,79.7,8.11% (active),41.4%,79.3%,52.2%,37.5%,49.5%,51.3%,63.8%,86.4%,82%,76.2%,45.4%,82.5%,84.4%
CCCCCCCCCCCC[n+]1ccccc1,-20.7% (active),-39.2% (active),0.812% (active),14.6,14.9%,-1.15% (active),-37.5% (active),-32.9% (active),6.1% (active),75.4%,4.67% (active),-37.4% (active),-16.5% (active),10.7%,5.23% (active),6.26% (active),9.96% (active),-48.1% (active)
C=CC[n+]1c(/C=C2\Sc3ccccc3N2C)sc(-c2ccccc2)c1-c1ccccc1,1.88% (active),0.0474% (active),15.1%,21.9,23.8%,-15% (active),36.7%,15.1%,56.9%,85%,5.7% (active),11.9%,5.39% (active),22.1%,6.39% (active),12%,29.4%,14%
Cc1cc2c(-c3nc4ccccn4c3Nc3cccc4ccccc34)c(O)c(O)cc2c(O)c1-c1c(C)cc2c(-c3nc4ccccn4c3Nc3cccc4ccccc34)c(O)c(O)cc2c1O,27.5%,14.5%,39.8%,66.8,56%,24.2%,47.8%,68.3%,39.7%,81.6%,15.5%,27.9%,21.6%,23.9%,14.7%,-5.99% (active),41.8%,20.1%
COC(=O)[C@H](C)NC(=O)[C@@H](OC)[C@@H]1Cc2cc3cc(OC4CC(OC5CC(O)C(O)C(C)O5)C(O)C(C)O4)c(C)c(O)c3c(O)c2C(=O)[C@H]1OC1CC(OC2CC(OC3CC(C)(O)C(O)C(C)O3)C(O)C(C)O2)C(O)C(C)O1 (stereo partly drawn),7.81% (active),-5.91% (active),9.19% (active),13.5,0.165% (active),22.6%,22.8%,5.02% (active),-7.37% (active),75.4%,2.98% (active),-32.5% (active),-39.3% (active),10.2%,8.55% (active),4.37% (active),-44% (active),5.08% (active)
Cc1cc(O)cc(-c2c(-c3ccnc(-c4cccnc4)c3)cnn2C)c1,42.2%,51.1%,73.5%,54.9,60.9%,69.3%,58.8%,79.4%,58.9%,67.2%,29.3%,75.1%,61.9%,83.4%,43.5%,71.9%,88.2%,68.6%
COc1ccc2c(CCCC(c3ccccc3)c3ccccc3)c3[n+](cc2c1OC)CCc1cc2c(cc1-3)OCO2,-35% (active),-38.8% (active),-47.6% (active),31.8,-81.3% (active),-13.4% (active),5.13% (active),-74.6% (active),-16.8% (active),71.7%,-15.6% (active),-65.6% (active),-90.7% (active),0.287% (active),-3.37% (active),-33.9% (active),-81.9% (active),-65% (active)
CC(C)[C@@H]1CC[C@@H]2[C@@H]1[C@H](OC(=O)/C=C/c1ccccc1)[C@]1(C(C)C)C[C@@H](OC(=O)CO)[C@@]2(C)O1,41.8%,53.7%,16.5%,109,79.4%,91.3%,102%,83.6%,-15.4% (active),13.9%,52.2%,20.5%,101%,99.4%,71.7%,65.2%,79.9%,82.6%
COc1cc2c3c(c1)nc(C)n3CCC2,101%,105%,96.4%,102,96%,90.8%,109%,109%,105%,103%,95.8%,94.2%,100%,107%,99.5%,92.8%,99.8%,108%
Cc1ccsc1C(NC(=O)c1ccccc1)c1cc(Cl)c2cccnc2c1O (stereo not drawn),13.2%,13.8%,8.81% (active),46.9,32%,16%,13.1%,18.8%,31.5%,7.05% (active),24.1%,35.4%,30.5%,18.8%,21.8%,13.7%,45%,22%
COc1ccc(OC)c(NC2=C(SCCc3ccccc3)C(=O)c3ccccc3C2=O)c1,70.7%,74%,94.5%,99.3,58.4%,88.5%,75.7%,83.4%,70.8%,76.5%,70.6%,79.5%,94.7%,94%,69.7%,72.3%,102%,76.7%
COC(=O)[C@]12CC[C@@H](C)[C@H](C)[C@@H]1C1=CC[C@@H]3[C@@]4(C)C(C#N)=CC(C)=C4CC[C@@]3(C)[C@]1(C)CC2,68%,76.7%,103%,91.9,88.3%,99.3%,106%,88.9%,97.5%,89.2%,68.2%,98.7%,88.1%,87.2%,90.1%,68.4%,80%,84.6%
NC(=O)N1N=C(c2ccc(Cl)cc2)CC1c1cn(-c2ccccc2)nc1-c1ccc(Cl)cc1 (stereo not drawn),67.3%,70.9%,36.8%,94.6,14%,50.9%,68.8%,78.1%,50.8%,47.8%,45.6%,98.9%,75.2%,84.8%,63.7%,31.9%,78.6%,62.7%
O=c1nc2c(-c3nc4ccccc4s3)n[nH]n2c2sc3c(c12)CCCC3,90.6%,94.3%,94%,120,115%,92.3%,101%,95%,94.3%,96.9%,78.9%,94.1%,110%,100%,89.1%,89.1%,103%,96.7%
COc1ccc(-n2c(=O)c3ccccc3n(Cc3ccc(C(=O)NO)cc3)c2=O)cc1,7.16% (active),12%,-0.914% (active),58.4,17.1%,28.3%,14.4%,8.92% (active),56.9%,70.2%,5.48% (active),36.2%,-84.2% (active),-27.3% (active),25.9%,-19.9% (active),34%,-32.9% (active)
